In all, about 5,500 compounds went through this assay and about 2,000 (36%) were called active. Not shown: some 18% with an inconclusive outcome. Rule as the data show it: active = normalized growth mostly below about 0.91 (no sharp cut-off); inconclusive = no clear call, values can overlap the other calls; inactive = mostly above about 0.92. The list shows a part of the results.
Assay: chemical genetic growth profiling, strain panel (AID 1159580);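 also: tested at 20 µM; growth read once vehicle control cultures reached saturation at 30 °C; 1 = growth at the plate median or of vehicle wells; lower values mean less growth of the strain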
Settings: growth OD

Measured: normalized growth

O=C1C(Cl)=C(Cl)C(=O)C(Cl)=C1Cl
inactive: S. cerevisiae deletion strains, locus YKR026C, strain gcn3, hits give low values 0.987 | S. cerevisiae deletion strains, locus YKR091W, strain srl3, hits give low values 0.99 | S. cerevisiae deletion strains, locus YLL001W, strain dnm1, hits give low values 0.958 | S. cerevisiae deletion strains, locus YLL026W, hits give low values 0.98 | S. cerevisiae deletion strains, locus YLL041C, strain sdh2, hits give low values 0.988 | S. cerevisiae deletion strains, locus YLR058C, strain SHM2, hits give low values 0.966 | S. cerevisiae deletion strains, locus YLR258W, strain gsy2, hits give low values 0.978 | S. cerevisiae deletion strains, locus YLR320W, strain mms22, hits give low values 0.92 | S. cerevisiae deletion strains, locus YLR342W, strain FKS1, hits give low values 0.935 | S. cerevisiae deletion strains, locus YLR357W, strain rsc2, hits give low values 0.86 | S. cerevisiae deletion strains, locus YLR370C, strain arc18, hits give low values 0.919 | S. cerevisiae deletion strains, locus YLR384C, strain iki3, hits give low values 0.966 | S. cerevisiae deletion strains, locus YML032C, strain rad52, hits give low values 0.912 | S. cerevisiae deletion strains, locus YMR058W, strain fet3, hits give low values 0.909 | S. cerevisiae deletion strains, locus YMR129W, hits give low values 0.957 | S. cerevisiae deletion strains, locus YMR205C, strain PFK2, hits give low values 0.932 | S. cerevisiae deletion strains, locus YMR231W, strain pep5, hits give low values 0.971 | S. cerevisiae deletion strains, locus YNL322C, strain KRE1 (second series), hits give low values 0.924 | S. cerevisiae deletion strains, locus YNR049C, strain mso1, hits give low values 0.989 | S. cerevisiae deletion strains, locus YOL012C, strain htz1 0.457 | S. cerevisiae deletion strains, locus YOL147C, strain pex11, hits give low values 0.986 | S. cerevisiae deletion strains, locus YOR001W, strain rrp6, hits give low values 0.915 | S. cerevisiae deletion strains, locus YOR080W, strain dia2, hits give low values 0.98 | S. cerevisiae deletion strains, locus YOR144C, strain elg1, hits give low values 0.985 | S. cerevisiae deletion strains, locus YOR265W, strain rbl2, hits give low values 0.959 | S. cerevisiae deletion strains, locus YOR270C, strain vph1, hits give low values 0.977 | S. cerevisiae deletion strains, locus YOR290C, strain snf2, hits give low values 0.941 | S. cerevisiae deletion strains, locus YPL078C, strain atp4, hits give low values 0.964 | S. cerevisiae deletion strains, locus YPL240C, strain hsp82, hits give low values 0.979 | S. cerevisiae deletion strains, locus YPL241C, strain CIN2, hits give low values 0.995
active: S. cerevisiae deletion strains, locus YKL009W, strain mrt4, hits give low values 1.17 [resistant] | S. cerevisiae deletion strains, locus YKL068W, hits give low values 0.12 | S. cerevisiae deletion strains, locus YKL085W, strain MDH1 (second series), hits give low values 0.0519 | S. cerevisiae deletion strains, locus YKL085W, strain MDH1, hits give low values 0.0519 | S. cerevisiae deletion strains, locus YKL160W, strain elf1, hits give low values 0.901 | S. cerevisiae deletion strains, locus YKL190W, strain CNB1, hits give low values 0.629 | S. cerevisiae deletion strains, locus YKR001C, strain vps1, hits give low values 0.094 | S. cerevisiae deletion strains, locus YLR027C, strain aat2, hits give low values 0.899 | S. cerevisiae deletion strains, locus YLR039C, strain RIC1, hits give low values 0.275 | S. cerevisiae deletion strains, locus YLR102C, strain apc9, hits give low values 0.254 | S. cerevisiae deletion strains, locus YLR113W, strain HOG1, hits give low values 0.145 | S. cerevisiae deletion strains, locus YLR221C, strain rsa3, hits give low values 0.855 | S. cerevisiae deletion strains, locus YLR262C, strain YPT6 (second series), hits give low values 0.703 | S. cerevisiae deletion strains, locus YLR262C, strain YPT6, hits give low values 0.168 | S. cerevisiae deletion strains, locus YLR268W, strain sec22, hits give low values 0.256 | S. cerevisiae deletion strains, locus YLR330W, strain CHS5, hits give low values 0.129 | S. cerevisiae deletion strains, locus YLR342W, strain FKS1 (second series), hits give low values 0.243 | S. cerevisiae deletion strains, locus YLR371W, strain rom2, hits give low values 0.151 | S. cerevisiae deletion strains, locus YLR418C, strain cdc73, hits give low values 0.292 | S. cerevisiae deletion strains, locus YML016C, strain PPZ1, hits give low values 0.776 | S. cerevisiae deletion strains, locus YML120C, strain ndi1, hits give low values 0.9 | S. cerevisiae deletion strains, locus YML124C, strain tub3, hits give low values 0.708 | S. cerevisiae deletion strains, locus YMR078C, strain ctf18, hits give low values 0.551 | S. cerevisiae deletion strains, locus YMR125W, strain sto1, hits give low values 0.792 | S. cerevisiae deletion strains, locus YMR223W, strain ubp8, hits give low values 0.182 | S. cerevisiae deletion strains, locus YMR263W, strain SAP30, hits give low values 0.794 | S. cerevisiae deletion strains, locus YMR307W, strain GAS1, hits give low values 0.112 | S. cerevisiae deletion strains, locus YNL067W, strain RPL9B, hits give low values 0.63 | S. cerevisiae deletion strains, locus YNL071W, strain lat1, hits give low values 0.824 | S. cerevisiae deletion strains, locus YNL128W, strain TEP1, hits give low values 0.341 | S. cerevisiae deletion strains, locus YNL153C, strain GIM3, hits give low values 0.814 | S. cerevisiae deletion strains, locus YNL183C, strain NPR1, hits give low values 0.0843 | S. cerevisiae deletion strains, locus YNL209W, strain ssb2, hits give low values 0.888 | S. cerevisiae deletion strains, locus YNL233W, strain BNI4, hits give low values 0.17 | S. cerevisiae deletion strains, locus YNL248C, strain rpa49, hits give low values 0.884 | S. cerevisiae deletion strains, locus YNL250W, strain rad50, hits give low values 0.0728 | S. cerevisiae deletion strains, locus YNL271C, strain bni1, hits give low values 0.0654 | S. cerevisiae deletion strains, locus YNL298W, strain CLA4, hits give low values 0.0642 | S. cerevisiae deletion strains, locus YNL307C, strain MCK1, hits give low values 0.206 | S. cerevisiae deletion strains, locus YNL322C, strain KRE1, hits give low values 0.849 | S. cerevisiae deletion strains, locus YNR052C, strain pop2, hits give low values 0.911 | S. cerevisiae deletion strains, locus YOL006C, strain TOP1, hits give low values 0.357 | S. cerevisiae deletion strains, locus YOR061W, strain CKA2, hits give low values 0.617 | S. cerevisiae deletion strains, locus YOR069W, strain VPS5, hits give low values 0.577 | S. cerevisiae deletion strains, locus YOR070C, strain gyp1, hits give low values 0.917 | S. cerevisiae deletion strains, locus YOR083W, strain WHI5, hits give low values 0.871 | S. cerevisiae deletion strains, locus YOR106W, strain vam3, hits give low values 0.856 | S. cerevisiae deletion strains, locus YOR136W, strain idh2, hits give low values 0.307 | S. cerevisiae deletion strains, locus YOR184W, strain ser1, hits give low values 0.195 | S. cerevisiae deletion strains, locus YOR231W, strain MKK1, hits give low values 0.124 | S. cerevisiae deletion strains, locus YOR316C, strain cot1, hits give low values 0.677 | S. cerevisiae deletion strains, locus YPL051W, strain arl3, hits give low values 0.841 | S. cerevisiae deletion strains, locus YPL055C, strain LGE1, hits give low values 0.408 | S. cerevisiae deletion strains, locus YPL106C, strain sse1, hits give low values 0.838 | S. cerevisiae deletion strains, locus YPL256C, strain CLN2, hits give low values 0.132 | S. cerevisiae deletion strains, locus YPR119W, strain clb2, hits give low values 0.444 | S. cerevisiae deletion strains, locus YPR141C, strain kar3, hits give low values 0.11 | S. cerevisiae deletion strains, locus YPR163C, strain tif3, hits give low values 0.321 | S. cerevisiae deletion strains, locus YPR167C, strain met16, hits give low values 0.176 | S. cerevisiae deletion strains, strain wtn01, hits give low values 0.32 | S. cerevisiae strains, strain wild type, hits give low values 0.423
